# Test results from PubChem BioAssay (NCATS).
# Where “and” joins values, the source holds several entries; their conditions need not be identical. Identical values can stand only once. Results filed as inconclusive are left out. Entries that show only a call come without a potency. A number with no mark means an inactive call. Calls of active or inactive are those of the source. The call rests on the fitted dose curve; in most records, active means well fitted curve in the direction sought with a large enough effect; inconclusive means small, poorly fitted or top-dose-only effect, or another doubt; inactive means no such curve, though single readings can be large; an effect the other way counts as inactive or inconclusive.
# How the values were obtained:
# [1] = Viability qHTS for spleen associated tyrosine kinase inhibitor (SYKi) naive MV4-11 cells (AID 1963823); further: nearly all actives have a fitted effect of over 40% in size
# How it was run: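 In this viability screen, compounds acted on SYK inhibitor naive MV4-11 cells for three days (72 hr, 37 C). Remaining viable cells were measured by CellTiter-Glo luminescence following a 10 min room-temperature development.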
# [2] = Quantitative highthroughput screen to assess conditional lethalithy of NOMO1 cells grown in RPMI1640 with untreated serum (RPMI+s) (AID 1963876); further: nearly all actives have a fitted effect of over 35% in size
# How it was run: (§1)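 Each medium arm—HPLM with 10% dialyzed FBS, or RPMI1640 with 5 mM glucose and 10% untreated or dialyzed FBS—was screened against an 11-point, 3-fold compound titration for 48 h at 37 °C, with CellTiter-Glo luminescence as endpoint.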
# [3] = Quantitative highthroughput screen to assess conditional lethalithy of NOMO1 cells grown in RPMI1640 with dialyzed fetal bovine serum (RPMI+ds) (AID 1963877); further: nearly all actives have a fitted effect of over 30% in size; on Viability: series mostly up to about 46 µM
# How it was run: as §1
# [4] = Quantitative highthroughput screen to assess conditional lethalithy of NOMO1 cells grown in Human Plasma-Like Medium with dialyzed fetal bovine serum (HPLM+ds) (AID 1963878); further: nearly all actives have a fitted effect of over 35% in size
# How it was run: as §1
# [5] = Quantitative highthroughput screen to assess conditional lethalithy of P12 Ichikawa cells grown in Human Plasma-Like Medium with dialyzed fetal bovine serum (HPLM+ds) (AID 1963879); details: Potency: viability; further: nearly all actives have a fitted effect of over 35% in size; on Viability: series mostly up to about 46 µM
# How it was run: as §1
# [6] = Quantitative highthroughput screen to assess conditional lethalithy of P12 Ichikawa cells grown in RPMI1640 with dialyzed fetal bovine serum (RPMI+ds) (AID 1963880); details: Potency: P12-Ichikawa viability; further: nearly all actives have a fitted effect of over 35% in size
# How it was run: as §1
# [7] = Quantitative highthroughput screen to assess conditional lethalithy of P12 Ichikawa cells grown in RPMI1640 with untreated serum (RPMI+s) (AID 1963881); details: Potency: viability; further: nearly all actives have a fitted effect of over 35% in size; on Viability: series mostly up to about 46 µM
# How it was run: as §1
# [8] = Quantitative highthroughput screen to assess conditional lethalithy of SEM cells grown in Human Plasma-Like Medium with dialyzed fetal bovine serum (HPLM+ds) (AID 1963882); further: nearly all actives have a fitted effect of over 35% in size; on Viability: series mostly up to about 46 µM
# How it was run: as §1
# [9] = Quantitative highthroughput screen to assess conditional lethalithy of SEM cells grown in RPMI1640 with unreated serum (RPMI+s) (AID 1963883); further: nearly all actives have a fitted effect of over 35% in size
# How it was run: as §1
# [10] = Quantitative highthroughput screen to assess conditional lethalithy of SEM cells grown in RPMI1640 with dialyzed fetal bovine serum (RPMI+ds) (AID 1963884); further: nearly all actives have a fitted effect of over 35% in size; on Viability: series mostly up to about 46 µM
# How it was run: as §1
# [11] = Cellular viability qHTS for adrenocortical cancer (ACC) cell line SW-13 (AID 1963989); details: SW-13 ACC cells viability, CellTiter-Glo, 48 h; activity (max response): active compounds read low; further: nearly all actives have a fitted effect of over 65% in size;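 on activity (max response): cells grown in serum-free medium with ITS supplement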
# How it was run: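 Luminescent ATP read-out (CellTiter-Glo, 20 min at room temperature) measured metabolically competent SW-13 cells after 48 h compound treatment. Final concentrations spanned up to 46 uM; bortezomib served as positive control.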
# [12] = Cellular viability qHTS for adrenocortical cancer (ACC) cell line NCI-H295R (AID 1963990); further: nearly all actives have a fitted effect of over 60% in size
# How it was run: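 IC50 and maximal efficacy derive from four-parameter logistic modelling of titration curves, with reads scaled between DMSO-only wells (0%) and doxorubicin hydrochloride (100% inhibition). Compounds spanned up to 46 uM over 48 h.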
# Potency means the concentration at half of the fitted maximal effect.
SMILES,Potency [1],Potency [2],Potency [3],Potency [4],Potency [5],Potency [6],Potency [7],Potency [8],Potency [9],Potency [10],Potency [11],Potency [12],activity (max response) [11]
CC(C)(C)c1cnc(CSc2cnc(NC(=O)C3CCNCC3)s2)o1,0.296 µM (active),1.05 µM (active),0.935 µM (active),0.59 µM (active),0.166 µM (active),1.32 µM (active),1.18 µM (active),0.662 µM (active),0.935 µM (active),0.833 µM (active),0.631 µM (active),7.94 µM (active),–
Cc1cc2nc3c(=O)[nH]c(=O)nc-3n(CC(O)C(O)C(O)CO)c2cc1C (stereo not drawn),inactive,inactive,inactive,–,inactive,inactive,inactive,inactive,inactive,inactive,–,inactive,9.67%
CCC(=O)NCC[C@@H]1CCc2ccc3c(c21)CCO3,inactive,inactive,inactive,inactive,inactive,inactive,inactive,3.32 µM (active),–,5.26 µM (active),–,inactive,–
CCCc1nc(C)c2c(=O)[nH]c(-c3cc(S(=O)(=O)N4CCN(CC)CC4)ccc3OCC)nn12,inactive,9.35 µM (active),9.35 µM (active),9.35 µM (active),16.6 µM (active),9.35 µM (active),10.5 µM (active),11.8 µM (active),9.35 µM (active),7.43 µM (active),–,inactive,-1.6% and 3.7%
C[C@](N)(Cc1ccc(O)c(O)c1)C(=O)O,inactive,inactive,inactive,inactive,inactive,inactive,inactive,26.4 µM (active),23.5 µM (active),23.5 µM (active),–,inactive,12% and -6.33%
CC1(C)Cc2c(sc(NC(=S)NC(=O)c3ccccc3)c2C(=O)O)CO1,14.8 µM (active),inactive,inactive,inactive,inactive,inactive,inactive,inactive,–,inactive,–,inactive,11%
C=C(c1ccc(C(=O)O)cc1)c1cc2c(cc1C)C(C)(C)CCC2(C)C,0.468 µM (active),inactive,1.05 µM (active),0.469 µM (active),inactive,–,inactive,inactive,inactive,inactive,–,–,-0.298% and -6.68%
CCC[C@H]1C[C@H](C(=O)N[C@@H]([C@@H]2O[C@@H](SC)[C@@H](O)[C@@H](O)[C@@H]2O)[C@H](C)Cl)N(C)C1,inactive,inactive,inactive,inactive,–,–,–,inactive,–,inactive,–,–,–
C[C@](Cc1c[nH]c2ccccc12)(NC(=O)OC1C2CC3CC(C2)CC1C3)C(=O)NC[C@H](NC(=O)CCC(=O)O)c1ccccc1 (stereo partly drawn),inactive,inactive,inactive,inactive,inactive,inactive,inactive,inactive,inactive,–,–,inactive,0.678%
C[C@H](NC(=O)[C@@H](O)c1cc(F)cc(F)c1)C(=O)N[C@@H]1C(=O)N(C)c2ccccc2-c2ccccc21,inactive,inactive,inactive,inactive,inactive,inactive,inactive,inactive,inactive,–,–,inactive,-11.3%
O=c1cc(N2CCOCC2)oc2c(-c3ccccc3)cccc12,5.9 µM (active),inactive,inactive,inactive,inactive,inactive,inactive,–,inactive,–,–,inactive,–
CC(C)NCC(O)c1ccc(O)c(O)c1 (stereo not drawn),inactive,5.9 µM (active),7.43 µM (active),4.69 µM (active),6.62 µM (active),9.35 µM (active),7.43 µM (active),–,–,–,–,inactive,–
CNC(=O)[C@H](Cc1ccccc1)NC(=O)[C@H](CC(C)C)[C@H](CSc1cccs1)C(=O)NO,5.25 µM (active),inactive,inactive,inactive,–,11.8 µM (active),9.35 µM (active),16.6 µM (active),–,14.8 µM (active),–,inactive,-14.2%
